A selection: hits, their analogues and other compounds. The true share with any hit is near 1.1%.
CIT2 TOR yeast: yeast TOR pathway CIT2-GFP modulation; AID 2029; hit rate 0.065% among 320,000; GFP response vs DMSO, % at 10 µM; S. cerevisiae CIT2-GFP strain, flow cytometry, 3 h; 100 means same as DMSO wells;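 active = GFP response relative to DMSO above a set limit, near the screen mean plus 3 SD, cut at about 150% in these data; inconclusive = Fewer than 70 cells measured for a yeast strain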;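 note: ratio of well median GFP fluorescence to mean of DMSO wells on the plate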
MEP2 TOR yeast: modulators of TOR pathway MEP2-GFP in S. cerevisiae | S. cerevisiae MEP2-GFP strain, flow cytometry GFP, 3 h; 100% = DMSO control level | GFP response vs DMSO, % at 10 µM | hit rate 0.51% among 330,000 | AID 2016;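 active = GFP response versus DMSO above a set limit, roughly screen mean plus 3 SD, cut at about 180% in these data; inconclusive = fewer than 70 cells counted for a yeast strain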;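 note: median GFP fluorescence of the barcode-gated MEP2-GFP cells per well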
VLA-4 inh: inhibition in a human VLA-4 binding assay | P13612 | VLA-4 expressing cells, ligand binding flow cytometry | inhibition, % (about 7 µM as worked out from the volumes in the protocol) | hit rate 0.2% among 330,000 | AID 2557; in the data active = inhibition above about 50%
Target sequence (P13612 whole entry, looked up): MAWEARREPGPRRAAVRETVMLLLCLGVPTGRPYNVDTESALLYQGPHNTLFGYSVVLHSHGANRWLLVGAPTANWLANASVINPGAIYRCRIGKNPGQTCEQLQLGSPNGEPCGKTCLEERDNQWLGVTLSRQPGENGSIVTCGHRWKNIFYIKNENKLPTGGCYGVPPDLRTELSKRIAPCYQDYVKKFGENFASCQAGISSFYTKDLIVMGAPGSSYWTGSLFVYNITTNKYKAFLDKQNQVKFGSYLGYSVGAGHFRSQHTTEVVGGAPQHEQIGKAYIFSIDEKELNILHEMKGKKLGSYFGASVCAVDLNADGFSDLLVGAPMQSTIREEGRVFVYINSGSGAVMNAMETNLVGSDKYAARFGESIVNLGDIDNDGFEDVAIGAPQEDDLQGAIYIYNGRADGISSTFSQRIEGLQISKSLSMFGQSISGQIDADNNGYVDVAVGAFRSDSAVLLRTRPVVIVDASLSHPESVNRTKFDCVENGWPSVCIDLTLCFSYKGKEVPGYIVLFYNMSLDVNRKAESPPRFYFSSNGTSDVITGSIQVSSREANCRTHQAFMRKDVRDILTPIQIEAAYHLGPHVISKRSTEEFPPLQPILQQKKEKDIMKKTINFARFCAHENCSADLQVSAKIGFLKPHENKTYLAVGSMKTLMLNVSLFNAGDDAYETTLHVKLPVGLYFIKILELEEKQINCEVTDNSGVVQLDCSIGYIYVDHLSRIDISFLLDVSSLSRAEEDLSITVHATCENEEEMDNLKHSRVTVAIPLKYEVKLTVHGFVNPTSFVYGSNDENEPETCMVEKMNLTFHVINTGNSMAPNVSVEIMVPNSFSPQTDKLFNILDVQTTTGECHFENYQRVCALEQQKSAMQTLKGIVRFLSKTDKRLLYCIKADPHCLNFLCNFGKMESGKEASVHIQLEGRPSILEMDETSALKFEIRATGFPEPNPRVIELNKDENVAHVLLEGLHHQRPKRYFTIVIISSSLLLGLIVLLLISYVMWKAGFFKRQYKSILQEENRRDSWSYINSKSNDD
AGP1-GFP MLPCN: modulators of TOR pathway AGP1-GFP in S. cerevisiae | S. cerevisiae AGP1-GFP multiplex flow cytometry, 3 h; GFP as percent of DMSO wells | GFP response vs DMSO, % at 10 µM | hit rate 0.02% among 320,000 | AID 2066;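 active = GFP response relative to DMSO above a set limit, near screen average plus 3 SD, cut at about 150% in these data; inconclusive = fewer than 70 cells counted for the yeast strain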;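 note: median GFP channel fluorescence of the gated AGP1 strain per well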
LAP4 TOR yeast: modulators of TOR pathway LAP4-GFP in S. cerevisiae. S. cerevisiae LAP4-GFP multiplex, flow cytometry GFP, 3 h; median GFP as percent of DMSO wells. GFP response vs DMSO, % at 10 µM. hit rate 0.34% among 320,000. AID 2023;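 active = GFP response vs DMSO above a set limit, about the screen mean plus 3 SD, cut at about 150% in these data; inconclusive = under 70 cell events counted for the yeast strain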
RPL19A-GFP yeast: modulators of TOR pathway RPL19A-GFP in S. cerevisiae; percent response vs DMSO, % at 10 µM; S. cerevisiae RPL19A-GFP strain, flow cytometry, 3 h; hits give low values; AID 2025; hit rate 0.3% among 330,000;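 active = percent response vs DMSO below 50%; inconclusive = fewer than 70 events counted for the yeast strain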;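 note: median channel GFP fluorescence of the barcoded RPL19A-GFP strain; lower means less RPL19A-GFP as with rapamycin TOR inhibition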
VLA-4 allo CP: confirmation of allosteric modulators of human VLA-4 integrin; shares compounds with VLA-4 inh; U937 cells, HUTS-21 LIBS mAb binding, flow cytometry; LDV ligand present at threefold Kd; inhibition, % at 6.7 µM; hit rate 2% among 1,300; in the data active = inhibition above about 40%
Each line names hits and unclear results; the compound was inactive in the other large screens (follow-up assays come after a bar, where shown).

Cn1c(=O)c2[nH]c(-c3ccccc3O)nc2n(C)c1=O	none
O=C(/C(=N\O)n1cncn1)c1ccc(Cl)cc1Cl	none
C#C[C@]1(O)CC[C@H]2[C@@H]3CCc4cc(OC5CCCC5)ccc4[C@H]3CC[C@@]21C	VLA-4 inh 53 | VLA-4 allo CP inactive
C=CCNC(=O)c1ccccc1NC(=O)COc1ccc(OC)cc1	none | VLA-4 allo CP inactive
O=C(NCc1ccc(F)cc1)C1CC(=O)N(C2CCCCCCC2)C1 (centres undefined)	none
CC(=O)Nc1ccc(NC(=O)CN(c2cc(Cl)ccc2Cl)S(C)(=O)=O)cc1	VLA-4 inh 60 | VLA-4 allo CP inactive
OC(CNCc1ccco1)Cn1c2ccc(Br)cc2c2cc(Br)ccc21 (centres undefined)	VLA-4 inh 67 | VLA-4 allo CP inactive
Cc1cc(C=O)c(C)n1-c1sc2c(c1C(=O)O)CCCC2	VLA-4 inh 52 (no result: CIT2 TOR yeast, MEP2 TOR yeast, AGP1-GFP MLPCN, LAP4 TOR yeast, RPL19A-GFP yeast) | VLA-4 allo CP inactive
O=C(c1cccc(S(=O)(=O)N2CCOCC2)c1)N1CCCCCC1	none
CN(CC(=O)NC(=O)NC1CCCCC1)Cc1ccccc1	none
COc1ccccc1CC(=O)OC(C)C(=O)Nc1ccc(S(=O)(=O)N2CCCCC2)cc1 (centres undefined)	VLA-4 inh 54 | VLA-4 allo CP inactive
CC(C)NC(=O)CS(=O)(=O)c1ccccc1	VLA-4 inh 50 | VLA-4 allo CP inactive
COC(=O)c1sccc1NC(=O)Nc1ccccc1C	none | VLA-4 allo CP inactive
COc1ccc2c(c1)OC[C@H]1[C@H]2N2C(=O)CN(Cc3ccc(C)cc3)C(=O)[C@@]2(C)[C@H]1c1ccccc1	none
CCCCCN(C(=O)CCC(=O)OCc1cccc(C)c1)c1c(N)n(CCCC)c(=O)[nH]c1=O	none
CN(O)/C=C1\C(=O)Nc2ccccc21	none (no result: AGP1-GFP MLPCN)
COc1ccc(S(=O)(=O)NCC2CCC(C(=O)NCCCN3CCCC3=O)CC2)cc1 (centres undefined)	none
Cc1ccc(NC(=O)c2sc3ncn(CC(=O)N4CCOCC4)c(=O)c3c2C)c(Br)c1	none
COc1ccc(-n2c(=O)[nH]cc(C(=O)Nc3ccccc3)c2=O)cc1	VLA-4 inh 55 | VLA-4 allo CP inactive
Cc1cc(C)nc(-n2ncc3c2CC(C)CC3=O)n1 (centres undefined)	none | VLA-4 allo CP inactive
CN=Cc1nc(-c2ccccc2)oc1O	none
C=CCNC(=O)c1ccccc1NC(=O)COc1ccccc1	VLA-4 inh 54 | VLA-4 allo CP inactive
Cc1cc(C)cc(NC(=O)C2C3C=CC4(O3)C2C(=O)N(CCCN2CCCCC2)C4C(=O)NC2CCCCC2)c1 (centres undefined)	none
COc1ccc(C(=O)N(Cc2ccco2)Cc2cccs2)c(O)c1	VLA-4 inh 54 | VLA-4 allo CP inactive
CCOc1ccc(NC(=O)CN(c2ccc(OCC)cc2)S(=O)(=O)c2c(C)[nH]c(=O)[nH]c2=O)cc1	none | VLA-4 allo CP inactive
Cc1ccc(Nc2cc(C)nn2-c2nc(C)cc(C)n2)cc1	none
NC(=O)CC(NC(=O)c1cccc(Br)c1)c1ccc(N2CCC(N3CCCCC3)CC2)c([N+](=O)[O-])c1 (centres undefined)	VLA-4 inh 56 | VLA-4 allo CP inactive
COc1ccc(-c2[nH]n(-c3ccc([N+](=O)[O-])cc3)c(=O)c2C=NCC2CCCO2)cc1 (centres undefined)	none
CCOC(=O)c1ccc(N2C(=O)CC(N3CCOCC3)C2=O)cc1 (centres undefined)	none | VLA-4 allo CP inactive
O=C(Nc1ccc(S(=O)(=O)N2CCCC2)cc1)c1cc(F)c(F)cc1Cl	CIT2 TOR yeast inconclusive, MEP2 TOR yeast inconclusive, AGP1-GFP MLPCN inconclusive, LAP4 TOR yeast inconclusive, RPL19A-GFP yeast inconclusive
COc1ccc(C(=O)N/N=C/c2ccc(OC(=O)c3cccc4ccccc34)c([N+](=O)[O-])c2)cc1	none
COC(=O)C1CN(C(=O)COc2ccccc2)c2ccccc2O1 (centres undefined)	none
CCOc1ccc(N(CC(=O)Nc2ccc(OC)cc2)S(=O)(=O)c2c(C)[nH]c(=O)[nH]c2=O)cc1	VLA-4 inh 57 | VLA-4 allo CP inactive
